# Reference: ChEMBL document CHEMBL3988442, “University of Dundee, Small-Polar-MMV Screening Library” (2021)
# Hit rate of the full screen: of about 38,000 compounds, about 1,200 (3.2%) showed an effect of 50% or more. The median lay at about -58%. The list comes from a sample in which strong results are over-represented; it also holds similar structures and randomly drawn compounds.
# Test system: Plasmodium falciparum
# Assay: Calibr Malaria Delayed Death Assay SOP
# Assay type: functional, organism-based
# Set-up: scale not given: in the data most compounds retested in dose-response had high values
# Details: concentration 4.99e-06 (unit not given; other assays of the set use mol/L)
row,Compound,Percent Effect
1,CC(C)n1ncc2c1NC(=O)CC21C(=O)Nc2c(Cl)cc(Br)cc21 (stereo not drawn),-58.13%
2,O=C(C(CNCc1ccco1)c1ccccc1)N1CCOCC1 (stereo not drawn),-74.95%
3,CCOc1cc(C(=O)N2CCCC(c3noc(CC)n3)C2)ccn1 (stereo not drawn),-108.4%
4,CSc1ccc(CN(CCO)C(=O)CCc2ccc(O)cc2)cc1,-83.46%
5,CS(=O)(=O)CCCNC1(c2cccc(F)c2)CC1,-29.12%
6,Br.Cc1cc(C)c(N(CC(O)CNCc2ccccc2)S(C)(=O)=O)c(C)c1 (stereo not drawn),69.59%
7,O=C(Cn1ccc2sccc2c1=O)NC1CCCCC1,-23.53%
8,CSc1ncnc(NCc2ccccc2F)c1C#N,-23.93%
9,CN(Cc1ccccc1)CC1CC2(CO1)CN(c1nncs1)C2 (stereo not drawn),-3.819%
10,CC1CCN(CC2(O)CCCN(Cc3cccc(F)c3F)C2=O)CC1 (stereo not drawn),-78.62%
11,O=C(NCCc1ccccn1)C1=NN(c2ccccc2)C(=O)CN1,-38.96%
12,Cn1cccc1C(CNC(=O)COc1ccc(Cl)cc1Cl)N1CCCC1 (stereo not drawn),74.07%
13,CN(C)C(=O)N1C[C@@H]2CC[C@H](C1)N(C/C=C/c1ccc(F)cc1)C2,56.59%
14,Cc1ncsc1C(=O)NC1CCN(CC(N)=O)CC1,-67.12%
15,Cc1cc(C[C@@H]2CCC[C@H]2NCc2ccccc2F)on1.O=C(O)CC(O)(CC(=O)O)C(=O)O,-9.902%
16,CN(C)CCNC(=O)c1ccn(-c2ccc3ccccn23)n1.O=C(O)C(F)(F)F,83.48%
17,c1cc(-c2ccc3c(c2)C2(CCNCC2)CC3)ccn1,-27.62%
18,Cn1cccc1C(=O)NCc1cn2c(n1)CN(CC1CCOCC1)CC2.O=C(O)C(F)(F)F,-71.57%
19,CSCCC(CO)NC(=O)c1ccc2[nH]/c(=N\S(C)(=O)=O)sc2c1 (stereo not drawn),-143.2%
20,Clc1cc(NCc2ncc[nH]2)nc2[nH]ccc12,-55.12%
21,CC(C)N(C)CC(=O)NCc1ccccc1N1CCN(C)CC1,43.49%
22,CN(CC(=O)Nc1cccc(F)c1)Cc1nc(N)nc(N(C)C)n1,-117.7%
23,O=c1c(CN2CCSCC2)coc(O)c1CN1CCCC1,-11.49%
24,CCOCC1c2c(ncn2C)CCN1C(=O)c1cnc(C)cn1.O=C(O)C(F)(F)F (stereo not drawn),-51.51%
25,Cn1ccc2ccc(C(=O)N3CCN(C(=O)OC(C)(C)C)CC3)cc21,4.042%

row,Compound,Percent Effect
1,OCCN1CCc2[nH]nc(C(c3ccccc3)c3ccccc3)c2C1,59.95%
2,CCCc1n[nH]c(C2CN(C(=O)CCn3ccccc3=O)CCO2)n1 (stereo not drawn),-67.64%
3,COc1nccnc1-c1cc(NC2CCCC2)nc2[nH]ccc12,19.53%
4,Cn1c(CN2CCCC(N3CCCCCC3)C2)cc(=O)n(C)c1=O (stereo not drawn),-10.45%
5,Cc1noc(C)c1-c1n[nH]c2c1CN(S(=O)(=O)c1cccs1)CC2,-28.6%
6,O=C(NCCNC1CCN(c2nccs2)CC1)c1cccs1,-27.34%
7,O=C(NCCN1CCOCC1)C1=NOC2(CCN(Cc3nccs3)C2)C1 (stereo not drawn),-143.8%
8,C[C@H](NC(=O)OC(C)(C)C)c1nnc(S(=O)(=O)Cc2cccc(F)c2)o1,-198.9%
9,Cc1nnc([C@@]23CCO[C@@H]2CCN(Cc2cccc4ccccc24)C3)o1,-36.67%
10,CN(Cc1nccs1)c1nc(-c2ccccn2)nc2c1CCNCC2,83.34%
11,N#Cc1ccccc1CN1CCCC(c2nccn2CC2CC2)C1 (stereo not drawn),10.64%
12,CC(C)C1SCC(=O)Nc2c1cnn2-c1ccc(Cl)cc1F (stereo not drawn),-28.94%
13,CCCN(C)CC1CCN(c2ncc(Br)cn2)C1 (stereo not drawn),-74.37%
14,Cc1ccc(CN2CCC3(CCN(Cc4ccncc4)CC3)CC2)cc1,77.61%
15,CCC(CO)N(Cc1ccc(C(=O)O)cc1)Cc1ccsc1 (stereo not drawn),-80.76%
16,CN(C)c1cc(C(=O)NCCc2n[nH]c(=O)[nH]2)ccn1,-61.85%
17,Cc1ccc(CN2CCCn3c(nc(Cn4ccnc4)cc3=O)C2)s1,-9.733%
18,CC(C)Nc1ncnc2c1CCN(Cc1nccn1C)CC2.O=C(O)C(F)(F)F.O=C(O)C(F)(F)F,-41.64%
19,CCn1c(C)nnc1Sc1nn2cc(C)nc2s1,-124.9%
20,C[C@@H]1CN(C(=O)c2cc(Cn3ccc4ccccc43)[nH]n2)C[C@H](C)O1,-126.8%
21,CN1CCO[C@@H]2CN(S(=O)(=O)c3ccccc3)CC[C@@H]2C1.O=C(O)C(F)(F)F,31.75%
22,Fc1ccc(C2(NCc3ccccc3)CCOCC2)cc1,62.64%
23,CN(Cc1cccc(F)c1)C(=O)CN1CCOC(Cn2cncn2)C1 (stereo not drawn),-118.2%
24,CN(C)CCN1CCN(Cc2cccs2)Cc2cccnc21.O=C(O)C(F)(F)F.O=C(O)C(F)(F)F.O=C(O)C(F)(F)F,77.04%
25,CN(Cc1ccco1)[C@@H]1CN(Cc2cccs2)C[C@@H]2CCCO[C@@H]21.O=C(O)C(F)(F)F.O=C(O)C(F)(F)F,64.28%

row,Compound,Percent Effect
1,I.c1ccc(Sc2ccc3c(c2)OCO3)c(CNC2=NCCN2)c1,83.34%
2,Cn1cncc1CN1CCC2(CC1)CCN2c1ncccn1,-81.78%
3,CN(C)CCN1CC2(CCCN(c3ncc(Cl)cc3F)C2)CCC1=O (stereo not drawn),82.66%
4,Cc1csc(CN(C)C(C)C(=O)N2CCc3ccccc3C2)n1 (stereo not drawn),-122.6%
5,CC(C)[C@H](NC(=O)Cn1nc2c(cc1=O)CCCC2)C(=O)O,-82.81%
6,Cc1nnc(NC(=O)NCc2ccc(OC3CCCC3)nc2)s1,2.114%
7,CN(C)C(=O)C1CCCN1CCCNC(=O)Cc1ccccc1F (stereo not drawn),-2.997%
8,COc1ccc(CN(CCC#N)CCN2CCOCC2)cc1OC,-48.91%
9,Cc1ccc(-n2cc(CN3CCOCC(CN(C)C)C3)cn2)cc1C (stereo not drawn),38.47%
10,COCCN1C[C@@H]2[C@@H](OC)CCN(Cc3ccsc3)[C@@H]2C1.O=C(O)C(F)(F)F.O=C(O)C(F)(F)F,66.72%
11,CN(C)CCOCC1CN(C(=O)c2ccsc2)Cc2ccnn2C1.O=C(O)C(F)(F)F.O=C(O)C(F)(F)F (stereo not drawn),-18.09%
12,COCc1ncc(CN2CCC(Oc3ccc(OC)cc3)CC2)cn1,-166.1%
13,COCCN(Cc1sccc1C)C(=O)C1CCCN(C(N)=O)C1 (stereo not drawn),-77.34%
14,CCN1CCC2(CC1)CC(NC(=O)c1c[nH]cn1)c1ccccc1O2 (stereo not drawn),-75.27%
15,CC(C)NC(=O)CC1COC2(CCN(Cc3cccs3)CC2)C1.O=C(O)C(F)(F)F (stereo not drawn),-6.903%
16,Cc1ccnn1CCN1CCCC2(CCC(=O)N(C3CCCC3)C2)C1 (stereo not drawn),-99.39%
17,CCc1cnc(C)nc1NCCN1CCC(O)CC1,-33.54%
18,CN(Cc1ccccc1)C(=O)CCNS(=O)(=O)c1cccnc1,-47.09%
19,O=C1CC(N2CCN(c3ccccc3O)CC2)C(=O)N1Cc1cccs1 (stereo not drawn),-172.2%
20,Cc1cccc(-c2nc(N)nc3c2CN(C(=O)c2ccncn2)C3C)c1 (stereo not drawn),-72.66%
21,Cc1cc(N2CCC(c3ncc[nH]3)CC2)c2ccccc2n1,61.5%
22,Cc1cnc(-n2cnnc2)c(-c2cccc3c2CCNC3)c1,-33.7%
23,Cc1nnc(SCc2cccc(F)c2)n1CC(N)=O,-112.6%
24,C[C@@H]1CN(C(=O)CCN2CCCC2)CC[C@@]1(O)C1CCOCC1,-34.11%
25,CCn1ncnc1CN1CCc2[nH]cnc2C1c1ccccn1 (stereo not drawn),-50.88%

row,Compound,Percent Effect
1,O=C(O)C(F)(F)F.O=C(O)C(F)(F)F.c1cnc(N2CCO[C@H]3CN(Cc4ccsc4)C[C@H]32)nc1,32.67%
2,CC(O)(CNC(=O)c1cccnc1-n1cccn1)c1ccco1 (stereo not drawn),-10.35%
3,Fc1ccc(CN2CCC3(CCN(Cc4nccs4)CC3)C2)cc1.O=C(O)C(F)(F)F.O=C(O)C(F)(F)F,56.57%
4,COCCN(Cc1cccs1)C(=O)C1CCCN(C(N)=O)C1 (stereo not drawn),-166.3%
5,NCCc1nc(N(Cc2cncs2)C2CC2)c2ccccc2n1,-36.69%
6,CCc1nccn1-c1cccc(C2CCCN(C3CCCCC3)C2)n1 (stereo not drawn),50.94%
7,CCc1ccc(S(=O)(=O)N2Cc3c(CN(C)C)nn(C)c3C2)cc1.O=C(O)C(F)(F)F,62.16%
8,O=C(CCc1cc2n(n1)CCCN(CCc1ccccc1)C2)NC1CC1,-74.1%
9,CC(C)CN1CCCC1c1ccc(C(=O)Nc2cc[nH]n2)s1 (stereo not drawn),42.59%
10,c1coc(-c2nnc(CN(Cc3cccs3)CC3CCCO3)o2)c1 (stereo not drawn),-56.15%
11,Cc1ncc(CN(C)CC(O)c2ccc(OC(F)(F)F)cc2)s1 (stereo not drawn),62.45%
12,O=C(CCc1ccccc1)NCC1CCN(Cc2ccccc2)CC1,43.31%
13,c1cncc(NCCNC2CCCNC2)c1 (stereo not drawn),-4.225%
14,COc1cccc([C@@H]2CCN(Cc3cccc(C)n3)C[C@H]2O)c1,-31.33%
15,CCn1cnnc1CNC(=O)NC(C)c1ccc(Cl)s1 (stereo not drawn),-29.19%
16,O=C(c1ccc(F)cc1)N1CCOC(c2nc(-c3ncccn3)no2)C1 (stereo not drawn),-155.2%
17,CNC(=O)CCc1cc(C2CCNCC2)nc(C)n1.Cl.Cl,-15.84%
18,NC(=O)c1cc(NC(=O)NCCc2cc(F)cc(F)c2)ccc1F,-73.47%
19,COCCN(CC1CCCN(C2Cc3ccccc3C2)C1)C(=O)CSC (stereo not drawn),-1.59%
20,CCOc1ccc2ccccc2c1CNCC1CCS(=O)(=O)C1.Cl (stereo not drawn),73.94%
21,CCOc1ccc(CN(CCC#N)CCN2CCOCC2)cc1OC,-106.9%
22,Cl.O=C1NC2(CCNCC2)CC1c1ccccc1 (stereo not drawn),-140.8%
23,CC(C)Cc1nc(NC(=O)c2cccnc2)n[nH]1,-46.29%
